According to PubChem BioAssay AID1159580 (chemical genetic matrix, 2015):
Hit rate of the full screen: of about 5,500 compounds, about 2,000 (36%) were called active. Another 18% or so got no clear call; they are omitted. No stated cut-off is given here; in the data, active means normalized growth mostly below about 0.91 (no sharp cut-off); inconclusive means no clear call, values can overlap the other calls; inactive means mostly above about 0.92. The list shows a part of the results.

Test: chemical genetic growth profiling, strain panel (AID 1159580);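 further: tested at 20 µM; growth read once vehicle control cultures reached saturation at 30 °C; 1 = growth at the plate median or of vehicle wells; lower values mean less growth of the strain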
Conditions: growth OD

Measured: normalized growth

CC[C@@]1(O)C[C@H](O[C@H]2C[C@H](N(C)C)[C@H](O)[C@H](C)O2)c2c(cc3c(c2O)C(=O)c2c(O)cccc2C3=O)[C@H]1C(=O)OC
inactive: S. cerevisiae deletion strains, locus YKL068W, hits give low values 0.965 | S. cerevisiae deletion strains, locus YKR026C, strain gcn3, hits give low values 0.945 | S. cerevisiae deletion strains, locus YKR091W, strain srl3, hits give low values 0.945 | S. cerevisiae deletion strains, locus YLL041C, strain sdh2, hits give low values 0.944 | S. cerevisiae deletion strains, locus YLR113W, strain HOG1, hits give low values 1.02 | S. cerevisiae deletion strains, locus YLR258W, strain gsy2, hits give low values 0.929 | S. cerevisiae deletion strains, locus YLR357W, strain rsc2, hits give low values 0.939 | S. cerevisiae deletion strains, locus YLR384C, strain iki3, hits give low values 0.93 | S. cerevisiae deletion strains, locus YML016C, strain PPZ1, hits give low values 0.929 | S. cerevisiae deletion strains, locus YMR125W, strain sto1, hits give low values 1.05 | S. cerevisiae deletion strains, locus YMR263W, strain SAP30, hits give low values 0.92 | S. cerevisiae deletion strains, locus YMR307W, strain GAS1, hits give low values 0.601 | S. cerevisiae deletion strains, locus YNL153C, strain GIM3, hits give low values 0.94 | S. cerevisiae deletion strains, locus YNL183C, strain NPR1, hits give low values 0.926 | S. cerevisiae deletion strains, locus YNL322C, strain KRE1 (second series), hits give low values 0.922 | S. cerevisiae deletion strains, locus YNR049C, strain mso1, hits give low values 0.946 | S. cerevisiae deletion strains, locus YOL012C, strain htz1 0.351 | S. cerevisiae deletion strains, locus YOR001W, strain rrp6, hits give low values 0.934 | S. cerevisiae deletion strains, locus YOR061W, strain CKA2, hits give low values 0.89 | S. cerevisiae deletion strains, locus YOR080W, strain dia2, hits give low values 0.97 | S. cerevisiae deletion strains, locus YOR231W, strain MKK1, hits give low values 0.994 | S. cerevisiae deletion strains, locus YOR290C, strain snf2, hits give low values 0.932 | S. cerevisiae deletion strains, locus YPL078C, strain atp4, hits give low values 0.961 | S. cerevisiae deletion strains, locus YPL106C, strain sse1, hits give low values 1.04 | S. cerevisiae deletion strains, locus YPL256C, strain CLN2, hits give low values 0.963 | S. cerevisiae deletion strains, locus YPR141C, strain kar3, hits give low values 0.935
active: S. cerevisiae deletion strains, locus YKL085W, strain MDH1 (second series), hits give low values 0.914 | S. cerevisiae deletion strains, locus YKL085W, strain MDH1, hits give low values 0.914 | S. cerevisiae deletion strains, locus YKL160W, strain elf1, hits give low values 0.873 | S. cerevisiae deletion strains, locus YKL190W, strain CNB1, hits give low values 0.876 | S. cerevisiae deletion strains, locus YKR001C, strain vps1, hits give low values 0.639 | S. cerevisiae deletion strains, locus YLL001W, strain dnm1, hits give low values 0.869 | S. cerevisiae deletion strains, locus YLL026W, hits give low values 0.908 | S. cerevisiae deletion strains, locus YLR027C, strain aat2, hits give low values 0.877 | S. cerevisiae deletion strains, locus YLR039C, strain RIC1, hits give low values 0.491 | S. cerevisiae deletion strains, locus YLR058C, strain SHM2, hits give low values 0.89 | S. cerevisiae deletion strains, locus YLR102C, strain apc9, hits give low values 0.901 | S. cerevisiae deletion strains, locus YLR221C, strain rsa3, hits give low values 0.855 | S. cerevisiae deletion strains, locus YLR262C, strain YPT6 (second series), hits give low values 0.649 | S. cerevisiae deletion strains, locus YLR262C, strain YPT6, hits give low values 0.462 | S. cerevisiae deletion strains, locus YLR268W, strain sec22, hits give low values 0.691 | S. cerevisiae deletion strains, locus YLR320W, strain mms22, hits give low values 0.245 | S. cerevisiae deletion strains, locus YLR330W, strain CHS5, hits give low values 0.873 | S. cerevisiae deletion strains, locus YLR342W, strain FKS1 (second series), hits give low values 0.769 | S. cerevisiae deletion strains, locus YLR342W, strain FKS1, hits give low values 0.862 | S. cerevisiae deletion strains, locus YLR370C, strain arc18, hits give low values 0.899 | S. cerevisiae deletion strains, locus YLR371W, strain rom2, hits give low values 0.846 | S. cerevisiae deletion strains, locus YLR418C, strain cdc73, hits give low values 0.69 | S. cerevisiae deletion strains, locus YML032C, strain rad52, hits give low values 0.241 | S. cerevisiae deletion strains, locus YML120C, strain ndi1, hits give low values 0.912 | S. cerevisiae deletion strains, locus YML124C, strain tub3, hits give low values 0.9 | S. cerevisiae deletion strains, locus YMR058W, strain fet3, hits give low values 0.818 | S. cerevisiae deletion strains, locus YMR078C, strain ctf18, hits give low values 0.724 | S. cerevisiae deletion strains, locus YMR129W, hits give low values 0.921 | S. cerevisiae deletion strains, locus YMR205C, strain PFK2, hits give low values 0.779 | S. cerevisiae deletion strains, locus YMR223W, strain ubp8, hits give low values 0.838 | S. cerevisiae deletion strains, locus YMR231W, strain pep5, hits give low values 0.918 | S. cerevisiae deletion strains, locus YNL067W, strain RPL9B, hits give low values 0.824 | S. cerevisiae deletion strains, locus YNL071W, strain lat1, hits give low values 0.815 | S. cerevisiae deletion strains, locus YNL209W, strain ssb2, hits give low values 0.871 | S. cerevisiae deletion strains, locus YNL233W, strain BNI4, hits give low values 0.861 | S. cerevisiae deletion strains, locus YNL248C, strain rpa49, hits give low values 0.309 | S. cerevisiae deletion strains, locus YNL250W, strain rad50, hits give low values 0.559 | S. cerevisiae deletion strains, locus YNL271C, strain bni1, hits give low values 0.916 | S. cerevisiae deletion strains, locus YNL298W, strain CLA4, hits give low values 0.898 | S. cerevisiae deletion strains, locus YNL307C, strain MCK1, hits give low values 0.864 | S. cerevisiae deletion strains, locus YNL322C, strain KRE1, hits give low values 0.893 | S. cerevisiae deletion strains, locus YNR052C, strain pop2, hits give low values 0.65 | S. cerevisiae deletion strains, locus YOL006C, strain TOP1, hits give low values 0.198 | S. cerevisiae deletion strains, locus YOL147C, strain pex11, hits give low values 0.837 | S. cerevisiae deletion strains, locus YOR069W, strain VPS5, hits give low values 0.895 | S. cerevisiae deletion strains, locus YOR070C, strain gyp1, hits give low values 0.898 | S. cerevisiae deletion strains, locus YOR083W, strain WHI5, hits give low values 0.81 | S. cerevisiae deletion strains, locus YOR106W, strain vam3, hits give low values 0.672 | S. cerevisiae deletion strains, locus YOR136W, strain idh2, hits give low values 0.894 | S. cerevisiae deletion strains, locus YOR144C, strain elg1, hits give low values 0.857 | S. cerevisiae deletion strains, locus YOR184W, strain ser1, hits give low values 0.591 | S. cerevisiae deletion strains, locus YOR265W, strain rbl2, hits give low values 0.917 | S. cerevisiae deletion strains, locus YOR270C, strain vph1, hits give low values 0.39 | S. cerevisiae deletion strains, locus YOR316C, strain cot1, hits give low values 0.915 | S. cerevisiae deletion strains, locus YPL051W, strain arl3, hits give low values 0.785 | S. cerevisiae deletion strains, locus YPL055C, strain LGE1, hits give low values 0.744 | S. cerevisiae deletion strains, locus YPL240C, strain hsp82, hits give low values 0.92 | S. cerevisiae deletion strains, locus YPL241C, strain CIN2, hits give low values 0.929 | S. cerevisiae deletion strains, locus YPR119W, strain clb2, hits give low values 0.901 | S. cerevisiae deletion strains, locus YPR163C, strain tif3, hits give low values 0.783 | S. cerevisiae deletion strains, locus YPR167C, strain met16, hits give low values 0.882 | S. cerevisiae deletion strains, strain wtn01, hits give low values 0.759 | S. cerevisiae strains, strain wild type, hits give low values 0.841
